From PubChem BioAssay
HTR2A ag = activates the mouse 5-HT2A serotonin receptor; AID 624169; hit rate 0.66% among 360,000; P35363; CHO-K1 mHTR2A beta-arrestin complementation, luminescence; percent of 30 µM serotonin response; activation, % at 7.6 µM;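 active means activation above a run cutoff, the mean activation of all tested compounds plus 3 SD, cut at about 14% in these data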;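 further: 0% = plate median of compound wells and 100% = 30 µM serotonin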
HTR5A ag = HTR5A agonism, opioid heterodimer counter-screen; P47898; activation, % at 9.3 µM; HTR5A agonist assay, luminescence, cell-based; hit rate 0.61% among 340,000; in the data active means activation mostly above about 9.5%, no sharp cut-off; inactive means mostly below about 7.6%;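 further: 0% = cells with vehicle only and 100% = reference agonist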
MOR-DOR ag = agonists of human mu-delta opioid receptor heterodimerization. P35372+P41143. cells, OPRM1-OPRD1 heterodimerization, luminescence. activation, % at 9.3 µM. hit rate 0.3% among 340,000. AID 504326;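 further: 0% = vehicle-treated cells and 100% = reference agonist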
Target sequence (P35372 whole entry, looked up): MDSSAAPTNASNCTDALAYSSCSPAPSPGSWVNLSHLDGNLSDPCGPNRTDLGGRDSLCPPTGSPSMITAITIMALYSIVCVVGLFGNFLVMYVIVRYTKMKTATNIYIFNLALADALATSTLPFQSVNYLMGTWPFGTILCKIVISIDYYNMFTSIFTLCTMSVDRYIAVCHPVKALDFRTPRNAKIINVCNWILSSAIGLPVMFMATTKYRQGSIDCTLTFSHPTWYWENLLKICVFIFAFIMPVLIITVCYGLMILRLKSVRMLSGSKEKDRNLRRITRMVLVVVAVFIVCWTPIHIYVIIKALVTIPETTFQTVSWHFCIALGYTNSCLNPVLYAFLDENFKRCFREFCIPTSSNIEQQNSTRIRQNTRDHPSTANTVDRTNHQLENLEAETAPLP
Target sequence (P41143 whole entry, looked up): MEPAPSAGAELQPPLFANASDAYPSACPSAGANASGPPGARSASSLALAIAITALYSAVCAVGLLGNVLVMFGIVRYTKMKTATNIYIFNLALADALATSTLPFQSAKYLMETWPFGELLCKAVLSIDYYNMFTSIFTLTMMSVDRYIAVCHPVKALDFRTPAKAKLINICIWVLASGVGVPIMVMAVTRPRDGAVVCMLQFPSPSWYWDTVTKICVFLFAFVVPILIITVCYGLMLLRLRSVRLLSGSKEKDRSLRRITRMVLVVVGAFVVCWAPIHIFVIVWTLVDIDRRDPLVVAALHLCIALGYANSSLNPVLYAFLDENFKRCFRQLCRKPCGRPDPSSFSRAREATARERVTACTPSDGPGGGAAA
HTR5A inv ctr = inverse agonist of human HTR5A in OPRM1-OPRD1 counter-screen | P47898 | HTR5A cell line, luminescence, inverse agonism | inhibition, % at 9.3 µM | hit rate 0.083% among 340,000 | AID 504634; in the data active means inhibition mostly above about 23%, no sharp cut-off; inactive means mostly below about 18%;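 further: 0% = cells with DMSO and 100% = no-cell wells with DMSO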
MOR-DOR inv ag = inverse agonists of human mu-delta opioid receptor heterodimerization. P35372+P41143. cell-based MOR-DOR heterodimer luminescence, inverse agonism. inhibition, % at 9.3 µM. hit rate 0.21% among 340,000; in the data active means inhibition above about 22%, passing the limit was not always enough;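 further: 0% = cells with DMSO and 100% = wells without cells with DMSO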
OPRM1-D1 ag cf = OPRM1-OPRD1 heterodimer agonism, confirmation; shares compounds with MOR-DOR ag; cells, MOR-DOR heterodimerization, luminescence complementation; activation, % at 9.3 µM; hit rate 45% among 830; AID 504904;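 further: 0% = vehicle-treated cells and 100% = reference agonist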
HTR5A ag ctr2 = HTR5A agonism, opioid heterodimer counter-screen | hit rate 8% among 830 | HTR5A agonist counterscreen, cell luminescence | activation, % at 9.3 µM | shares compounds with MOR-DOR ag; in the data active means activation above about 17%;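 further: 0% = vehicle-treated cells and 100% = reference agonist response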
MOR-DOR inv conf = OPRM1-OPRD1 heterodimer inverse agonism, confirmation; shares compounds with MOR-DOR inv ag; cells expressing OPRM1/OPRD1 heterodimer, luminescence; inhibition, % at 9.3 µM; hit rate 20% among 580; AID 504900; in the data active means inhibition above about 32%;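 further: 0% = cells with DMSO and 100% = wells lacking cells with DMSO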
HTR5A inv count = counter-screen for OPRM1-OPRD1 inverse agonists: human HTR5A inverse agonism. shares compounds with MOR-DOR inv ag. HTR5A-expressing cells, luminescence. inhibition, % at 9.3 µM. 580 tested, under 10 active. AID 504914; call rule not given here;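 further: 0% = cells with DMSO and 100% = no-cell wells with DMSO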
MOR ag counter = OPRM1 agonism in mouse HTR2A counterscreen; shares compounds with HTR2A ag; U2OS OPRM1 beta-arrestin PathHunter, luminescence; DMSO 0%, DAMGO 9.3 µM 100%; activation, % at 9.3 µM; hit rate 5.3% among 2,300;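 active means mean activation above the mean of DMSO-only wells plus 3 SD, cut at about 0.5% in these data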
m5-HT2A ag conf = confirmation of mouse HTR2A serotonin receptor agonists; hit rate 19% among 2,300; CHO-K1 PathHunter beta-arrestin recruitment, luminescence; DMSO 0%, 30 µM serotonin 100%; activation, % at 7.6 µM; shares compounds with HTR2A ag; AID 624381;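 active means mean activation across triplicates above the hit threshold derived in the original primary screen, cut at about 15% in these data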
The depositor's hits bear a star; i = inactive; nt = not tested or not shown. Most compounds without a hit are left out; they make up all but 1.6% or so of the library. Unless noted, no stated cut-off is given here; in the data, active means activation above about 18%; inactive means the rest.

SMILES	HTR2A ag	HTR5A ag	MOR-DOR ag	HTR5A inv ctr	MOR-DOR inv ag	MOR-DOR inv conf	HTR5A inv count	others
CC(C)(C)NC(=O)CN(Cc1cccs1)C(=O)CN1C(=O)C(=O)c2ccccc21	-2	6	-6	-16	33*	24	14
COc1ccc(NS(=O)(=O)c2cccc(C(=O)NNC(=O)c3ccc(=O)[nH]c3)c2)cc1	5	-2	-5	5	20	nt	nt
CC1NC(=S)N(Cc2ccccc2)C1=O (stereo not drawn)	6	4	-6	-1	33*	-81	-34
CC1CCN(c2ccc(/C=C(\C#N)c3nn(-c4ccccc4)c(N)c3C#N)cc2[N+](=O)[O-])CC1	-2	0	-5	-3	21	nt	nt
O=C(O)c1ccccc1/C=N/NC(=S)NCc1ccccc1	3	0	-3	18	14	nt	nt
CC(C)(C)c1ccc(OCC(=O)Nc2ccc3c4c(cccc24)C(=O)NC3=O)cc1	1	-3	19*	-2	-96	nt	nt	OPRM1-D1 ag cf=0;HTR5A ag ctr2=0
CCS(=O)(=O)N1CCC(C(=O)OCC(=O)c2ccc(Br)cc2)CC1	-3	-3	-7	6	35*	1	-2
O=C(CN1C(=O)c2ccccc2C1=O)NCC(=O)OCC(=O)c1ccc(Br)cc1	1	3	-6	-6	29	nt	nt
Cc1c(Cl)cccc1NC(=S)NNc1ncc(C(F)(F)F)cc1Cl	-12	-8	-8	41	43*	25	28
Cc1c(CC(=O)N2CCN(C(=O)C3COc4ccccc4O3)CC2)c(=O)oc2cc(O)ccc12 (stereo not drawn)	-1	-1	-2	1	10	nt	nt
CCOc1ccc2nc(NCCNC(=O)Nc3ccccc3)c(C#N)cc2c1	1	3	50*	-12	-289	nt	nt	OPRM1-D1 ag cf=29*;HTR5A ag ctr2=7
CCOCCCNC(=S)NNC(=O)CCn1nc(C)c(Br)c1C	-16	-3	-8	5	45*	-13	-16
Cc1ccc(/C=N/NC(=O)CSc2nnc(-c3ccc(Cl)cc3)n2-c2ccc(Cl)cc2)o1	13	11	37*	-32	-186	nt	nt	OPRM1-D1 ag cf=18;HTR5A ag ctr2=17*
O=C(CN1C(=O)C(=O)c2ccccc21)c1ccc(Cl)cc1	3	1	-8	1	46*	-79	-9
Cc1cccc(C)c1NC(=S)NNc1ncc(C(F)(F)F)cc1Cl	0	-3	-5	17	32*	-49	-11
COc1ccc(OC)c(NC(=O)C2(C)CCN2Cc2ccc(SC)cc2)c1 (stereo not drawn)	-3	nt	nt	nt	nt	nt	nt
CC(=O)Nc1ccc2c(c1)nc(CCN1CCN(c3ccccn3)CC1)n2C	1	5	-2	-21	10	nt	nt
C#CC(C)OC(=O)C(C)NC(=O)c1ccccc1 (stereo not drawn)	6	-3	-2	8	10	nt	nt
Cc1ccc(N(CC(=O)Nc2c(C)n(C)n(-c3ccccc3)c2=O)S(C)(=O)=O)c(C)c1	0	2	0	5	0	nt	nt
COc1ccc(N(/N=C2\Sc3ccccc3C2=O)C(C)=O)cc1	1	-9	-11	23	70*	-26	5
COC(=O)CN1C(=O)C(O)(CC(=O)c2cccc(Br)c2)c2ccccc21 (stereo not drawn)	4	-7	-8	21	43*	17	7
Cc1cc(C)n2nc(C(=O)OCC(=O)Nc3ccc(C)c(S(=O)(=O)N(C)C)c3)nc2n1	-3	-2	-3	10	13	nt	nt
Cc1ccc(SCC(=O)Nc2ccc(-c3nc4ccccc4[nH]3)cc2)cc1	6	10	34*	-27	-206	nt	nt	OPRM1-D1 ag cf=29*;HTR5A ag ctr2=9
Nc1ccc2c(c1)CC(=O)c1ccccc1S2	-3	1	-8	-8	45*	i	6
COC(=O)C(NC(=O)c1ccccc1)C(C)(C)SCc1ccccc1 (stereo not drawn)	5	nt	nt	nt	nt	nt	nt
SMILES	HTR2A ag	HTR5A ag	MOR-DOR ag	HTR5A inv ctr	MOR-DOR inv ag	MOR-DOR inv conf	HTR5A inv count	others
CC1(C(=O)NCc2ccccc2)CSCC(=O)N1C1CCN(Cc2ccccc2)CC1 (stereo not drawn)	-4	nt	nt	nt	nt	nt	nt
CC(=O)c1ccc(NC(=O)CCC(=O)OCC(=O)c2cccc([N+](=O)[O-])c2)cc1	1	-5	-7	10	61*	51*	14
CCOc1ccc(-c2nnc3ccc(SCC(=O)Nc4nc5ccccc5s4)nn23)cc1	2	2	3	-10	-14	nt	nt
CN1C(=O)C(O)(C2COC(C)(C)CC2=O)c2cc(Br)ccc21 (stereo not drawn)	3	-7	-19	7	81*	69*	-5
CC1=C/C(=N\OS(=O)(=O)c2ccccc2)C(C)=CC1=O	5	11*	78*	13	-417	nt	nt	OPRM1-D1 ag cf=47*;HTR5A ag ctr2=7
CCOc1ccc(NS(=O)(=O)c2ccc(C(=O)NCC(c3ccc(OC)cc3)N3CCCC3)cc2)cc1 (stereo not drawn)	-16	-2	-4	6	26*	4	-1
O=C(Nc1ccncc1)C1c2ccccc2Oc2ccccc21	-6	-2	-7	1	36*	11	6
O=C(Nc1c(C(=O)O)[nH]c2ccccc12)NC1CCCCC1	-7	1	-7	4	32*	-74	-7
NC(=O)CN1C(=O)C(O)(CC(=O)c2ccccc2O)c2ccccc21 (stereo not drawn)	13	-6	-9	17	43*	43*	1
C#CC(=O)N(c1ccc(OC)c(OC)c1)C(C(=O)NC1CCCC1)c1cccs1 (stereo not drawn)	1	4	39*	-51	-228	nt	nt	OPRM1-D1 ag cf=19*;HTR5A ag ctr2=21*
CCOc1ccc(C(=O)NCC(=O)Nc2ccc3c(c2)OCO3)cc1OCC	-6	-1	0	2	1	nt	nt
CCS(=O)(=O)N1CCC(C(=O)Oc2ccc(C(=O)OC)cc2)CC1	2	-7	-1	7	4	nt	nt
Cc1cccc(C)c1OCC(=O)NNC(=S)NC(=O)C1CC1	-7	-6	-7	29	36*	-72	-36
O=C(Nc1c(C(=O)N2CCOCC2)cnn1-c1ccccc1)c1ccccc1	5	3	1	2	-7	nt	nt
COc1cccc(N2CCN(c3ncnc4c3cnn4-c3ccc(C)cc3C)CC2)c1	15*	-2	23*	4	-130	nt	nt	OPRM1-D1 ag cf=27*;HTR5A ag ctr2=15;MOR ag counter=3.0*;m5-HT2A ag conf=10
